# Reference: ChEMBL document CHEMBL3433997, “St. Jude Leishmania screening dataset” (2016)
# Experiments:
# Type in all cases: functional
# [1] = target: Solute carrier family 2, facilitated glucose transporter member 1 (Homo sapiens) (UniProt P11166); assay: ST_JUDE_LEISH: Cytotoxicity at 2uM final concentration against transgenic Leishmania Mexicana promastigotes LmGLUT1 that are glucose transport deficient and complemented with the human glucose transporter GLUT1. Activity is measured by DNA content using SYBR green in vitro
# Sequence of Solute carrier family 2, facilitated glucose transporter member 1 (Homo sapiens) (P11166 whole entry): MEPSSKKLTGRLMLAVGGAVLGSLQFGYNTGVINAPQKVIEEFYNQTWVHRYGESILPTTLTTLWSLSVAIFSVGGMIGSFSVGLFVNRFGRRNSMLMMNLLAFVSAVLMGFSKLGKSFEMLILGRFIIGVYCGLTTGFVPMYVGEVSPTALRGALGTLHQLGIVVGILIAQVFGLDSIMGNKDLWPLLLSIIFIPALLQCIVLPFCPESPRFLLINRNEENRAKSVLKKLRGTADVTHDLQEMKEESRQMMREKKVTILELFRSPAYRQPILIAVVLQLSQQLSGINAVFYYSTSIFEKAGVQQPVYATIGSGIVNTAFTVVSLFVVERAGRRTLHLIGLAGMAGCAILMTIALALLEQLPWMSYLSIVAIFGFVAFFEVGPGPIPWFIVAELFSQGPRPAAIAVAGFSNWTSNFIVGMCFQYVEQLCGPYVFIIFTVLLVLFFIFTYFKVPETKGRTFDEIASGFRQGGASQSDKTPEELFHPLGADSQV
# [2] = target: Hexose transporter 1 (Plasmodium falciparum) (UniProt O97467); assay: ST_JUDE_LEISH: Cytotoxicity at 2uM final concentration against transgenic Leishmania Mexicana promastigotes LmPfHT that are glucose transport deficient and complemented with the Plasmodium falciparum hexose transporter. Activity is measured by DNA content using SYBR green in vitro
# [3] = target: Glucose transporter (Leishmania mexicana) (UniProt O61059); assay: ST_JUDE_LEISH: Cytotoxicity at 2uM final concentration against transgenic Leishmania Mexicana promastigotes LmGT2 that are glucose transport deficient and complemented with the L. Mexicana glucose transporter 2. Activity is measured by DNA content using SYBR green in vitro
Structure (SMILES),inhibition [1] [%],inhibition [2] [%],inhibition [3] [%]
OCC1CCN(Cc2ccc(-c3cccc(-c4nc5ccccc5[nH]4)c3)cc2)CC1,1.15,1.08,3.83
COc1cccc(Cc2c(C)nc3nc(N)nc(N)c3c2C)c1,-0.08,1.04,-0.24
O=C(C1COc2ccccc2O1)N(CCCn1ccnc1)Cc1csc(-c2ccc(CNCc3ccccc3)cc2)n1 (stereo not drawn),3.99,4.14,2.05
C[C@H]1CN(Cc2cccc(-c3cc(CNC(=O)c4cccc(CN5CCN(C/C=C/c6ccccc6)CC5)c4)ccc3F)c2)CCN1,11.6,10.6,12.7
FC(F)(F)c1ccc2[nH]c(-c3ccc(-c4cccc(CN5CCCCC5)c4)cc3)nc2c1,2.89,2.01,0.4
CC(C)=C(C(=O)OCc1ccccc1)N1C(=O)[C@@H](NC(c2ccccc2)(c2ccccc2)c2ccccc2)[C@H]1[S+]([O-])CC(=O)OC(C)(C)C (stereo partly drawn),0.68,-0.01,0.75
O=C(Nc1nccs1)c1cn(-c2ccccc2)nc1-c1ccc(Cl)s1,3.1,2.82,3.16
CN1CCC(c2csc3ccc(NC(=O)Nc4ccc(-c5ccncc5)c5ccccc45)cc23)CC1,-0.99,0.65,2.4
O=C(Nc1ccc(N2CCN(Cc3cccc(F)c3)CC2)cc1)c1cccs1,3.08,2.27,4.59
O=C(Nc1cccc(CN2CCN(C(=O)c3cccs3)CC2)c1)c1cccs1,2.53,2.59,2.26
c1ccc(Oc2ccc(Nc3ccnc4cc(-c5cccc(CN6CCOCC6)c5)ccc34)cc2)cc1,-0.77,0.67,1.46
CC(C)(C)c1ccc(CNCCOc2ccc(Nc3nnc(-c4ccc(-c5ncc[nH]5)cc4)o3)c3ccccc23)cc1,2.98,2.75,2.83
Brc1cc(Br)c2c(c1)C(NCCCNC1CCNc3c(Br)cc(Br)cc31)CCN2 (stereo not drawn),1.08,0.89,0.34
COCCN1CCC(CN(C)CC(C)(C)c2nc(-c3ccc(Cl)c(O)c3)c(-c3ccncc3)[nH]2)CC1,2.73,5.16,0.55
CN(Cc1ccc(NC(=O)CCC2CCN(C(=O)/C=C/c3ccc(Cl)c(Cl)c3)CC2)cc1)C1CCOCC1,4.84,5.1,-1.91
COCCN1CCC(CNCC(C)(C)c2nc(-c3ccc(Cl)c(O)c3)c(-c3ccncc3)[nH]2)CC1,7.22,7.6,7.7

Structure (SMILES),inhibition [1] [%],inhibition [2] [%],inhibition [3] [%]
COc1cccc2c(NN=Cc3cccc(Cl)c3)ccnc12,0.32,-3.77,1.77
CN(C)CCCOc1ccc(-c2nc(-c3ccc4c(c3)CCC4=NO)c(-c3ccncc3)[nH]2)cc1,2.55,2.33,1.24
Cn1cnc(CCNC(=O)c2ccc(-c3ccc(-c4nc5cc(F)ccc5[nH]4)cc3)cc2)c1,5.05,5.92,4.84
O=C(/C=C/c1ccc([N+](=O)[O-])cc1)N1CCC(CCN2CCC(c3c[nH]c4ccccc34)CC2)CC1,2.33,3.09,2.47
Nc1ccnc2ccc(NC(=O)CCCCCc3ccccc3)cc12,1.43,0.96,1.99
OC(CN1CCN(c2cccc(Cl)c2)CC1)C(c1ccccc1)c1ccccc1 (stereo not drawn),-1.02,2.99,-2.94
CC(C)C[C@H](Nc1ccc(C#N)c2ccccc12)C(=O)NC(C)(C)C12CC3CC(CC(C3)C1)C2,4.34,5.78,2.11
Cc1cc(CNCC(CCNc2cc(=O)c3ccccc3[nH]2)NCc2cc(Br)cc(Br)c2)oc1C (stereo not drawn),4.51,2.43,3.29
CN1CCN(CCCCCNc2c3ccccc3nc3ccccc23)CC1,28,21.1,17.9
CCCNCc1ccc(-c2ccc(CN(C(=O)c3nn(-c4ccccc4)nc3C)C3CCOCC3)cc2)nc1,-0.49,-0.28,-1.66
Cc1cccc2nc(-c3ccc(-c4ccc(CNCCCN5CCCC5=O)cc4)cc3)[nH]c12,7.88,5.8,4.42
N#Cc1ccc(-c2ccc(C(=O)NCC3CCN(CCN4CCC(c5ccc6c(c5OCC(N)=O)CCCC6)CC4)CC3)cc2)cc1,-0.38,-0.09,2.54
COc1ccc(NC(=O)Nc2ccc(-c3ccc(-c4nc5ccccc5[nH]4)cc3)cc2)cc1,3.84,5.18,2.97
CCCC(CNCc1cccc(C)c1)CNc1cc(=O)c2ccccc2[nH]1 (stereo not drawn),10.9,11.9,11.9
COCCNCc1cccc(-c2cc3nccc(Nc4ccc(Oc5ccccc5)cc4)c3cc2Cl)c1,-0.26,2.37,0.83
